Experimental data: paper PMC8384837, “Expanding the binding specificity for RNA recognition by a PUF domain”

Assays:
Assay in all cases: yeast three-hybrid, YBZ-1, SC-Leu-His + 0.5 mM 3-AT, 4 days
Details in all cases: tags: N-Gal4 AD-HA kept; label: inside an RPR1-promoter hybrid RNA with tandem MS2 sites; ssRNA
PUM1 PUF domain R3-SCK = PUM1 PUF domain R3-SCK (Homo sapiens, UniProt Q14671 828-1176, C935S;R936C;Q939K)
In short: (§1)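 Pumilio-1 PUF domain libraries, randomized at the three base-contacting residues of each repeat, were co-expressed with matching RNA elements from a centromeric plasmid in strain YBZ-1, which carries a LexA–MS2 coat fusion and a HIS3 reporter. Transformants grew for four days on SC-Leu (input) or on SC-Leu-His + 0.5 mM 3-AT (selection), and the repeat regions were PCR-amplified and Illumina-sequenced. The interaction score is the log change in variant frequency from input to selection. That logarithm is base 2, with a pseudocount of 1 where a variant was absent.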

PUM1 PUF domain R3-RAR = PUM1 PUF domain R3-RAR (Homo sapiens, UniProt Q14671 828-1176, C935R;R936A;Q939R)
In short: as §1

PUM1 PUF domain R5-LWS = PUM1 PUF domain R5-LWS (Homo sapiens, UniProt Q14671 828-1176, C1007L;R1008W;Q1011S)
In short: as §1

PUM1 PUF domain R3-SRN = PUM1 PUF domain R3-SRN (Homo sapiens, UniProt Q14671 828-1176, C935S;Q939N)
In short: as §1

PUM1 PUF domain R4-DYM = PUM1 PUF domain R4-DYM (Homo sapiens, UniProt Q14671 828-1176, N971D;H972Y;Q975M)
In short: as §1

PUM1 PUF domain R1-LWK = PUM1 PUF domain R1-LWK (Homo sapiens, UniProt Q14671 828-1176, S863L;R864W;Q867K)
In short: as §1

PUM1 PUF domain R5-RPM = PUM1 PUF domain R5-RPM (Homo sapiens, UniProt Q14671 828-1176, C1007R;R1008P;Q1011M)
In short: as §1

PUM1 PUF domain R4-DFS = PUM1 PUF domain R4-DFS (Homo sapiens, UniProt Q14671 828-1176, N971D;H972F;Q975S)
In short: as §1

PUM1 PUF domain R4-FNA = PUM1 PUF domain R4-FNA (Homo sapiens, UniProt Q14671 828-1176, N971F;H972N;Q975A)
In short: as §1

PUM1 PUF domain R8-SWQ = PUM1 PUF domain R8-SWQ (Homo sapiens, UniProt Q14671 828-1176, N1122S;Y1123W)
In short: as §1

Sequence of PUM1 PUF domain R5-LWS (Q14671 828-1176 C1007L/R1008W/Q1011S): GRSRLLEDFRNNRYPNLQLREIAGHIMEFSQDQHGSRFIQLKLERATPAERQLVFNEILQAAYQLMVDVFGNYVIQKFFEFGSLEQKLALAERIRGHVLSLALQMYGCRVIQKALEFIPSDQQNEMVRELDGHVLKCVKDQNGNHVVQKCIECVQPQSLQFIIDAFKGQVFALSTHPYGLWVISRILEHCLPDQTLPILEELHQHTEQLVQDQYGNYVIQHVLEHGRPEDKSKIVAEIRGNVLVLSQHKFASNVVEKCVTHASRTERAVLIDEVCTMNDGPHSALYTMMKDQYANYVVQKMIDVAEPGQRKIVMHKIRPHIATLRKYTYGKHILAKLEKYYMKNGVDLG

For “GGCUAGAACUAGUGGAUCCCCCGGCGCCCGGCGGCUCGAGCCCGGGUAAGUGUAAUUAGUCUGCAUGCCGCCGGGCGCCAUGCCUGCAGGUCGACUCUAGAAAACAUG”, which binding signal (PUM1 PUF domain R3-SCK) is on record?
The binding signal was 3.52 log2 enrichment (interaction score).

And the binding signal (PUM1 PUF domain R3-RAR)?
Its binding signal is 3.75 log2 enrichment (interaction score).

“GGCUAGAACUAGUGGAUCCCCCGGCGCCCGGCGGCUCGAGCCCGGGUAAGUGUGAAUAGUCUGCAUGCCGCCGGGCGCCAUGCCUGCAGGUCGACUCUAGAAAACAUG” was tested. Which binding signal (PUM1 PUF domain R5-LWS) did it give?
Its binding signal is 1.62 log2 enrichment (interaction score).

How did the binding signal (PUM1 PUF domain R3-SRN) turn out when “GGCUAGAACUAGUGGAUCCCCCGGCGCCCGGCGGCUCGAGCCCGGGUAAGUGUAAGUAGUCUGCAUGCCGCCGGGCGCCAUGCCUGCAGGUCGACUCUAGAAAACAUG” was run?
Its binding signal is 1.88 log2 enrichment (interaction score).

For “GGCUAGAACUAGUGGAUCCCCCGGCGCCCGGCGGCUCGAGCCCGGGUAAGUGUACAUAGUCUGCAUGCCGCCGGGCGCCAUGCCUGCAGGUCGACUCUAGAAAACAUG”, which binding signal (PUM1 PUF domain R4-DYM) is on record?
Its binding signal is 5.08 log2 enrichment (interaction score).

How did the binding signal (PUM1 PUF domain R1-LWK) turn out when “GGCUAGAACUAGUGGAUCCCCCGGCGCCCGGCGGCUCGAGCCCGGGUAAGUGUAAAUCGUCUGCAUGCCGCCGGGCGCCAUGCCUGCAGGUCGACUCUAGAAAACAUG” was run?
The binding signal was 4.58 log2 enrichment (interaction score).

For “GGCUAGAACUAGUGGAUCCCCCGGCGCCCGGCGGCUCGAGCCCGGGUAAGUGUUAAUAGUCUGCAUGCCGCCGGGCGCCAUGCCUGCAGGUCGACUCUAGAAAACAUG”, which binding signal (PUM1 PUF domain R5-RPM) is on record?
Its binding signal is 2.25 log2 enrichment (interaction score).

And the binding signal (PUM1 PUF domain R5-LWS)?
Its binding signal is 2.93 log2 enrichment (interaction score).

What does the source list for “GGCUAGAACUAGUGGAUCCCCCGGCGCCCGGCGGCUCGAGCCCGGGUAAGUGUAUAUAGUCUGCAUGCCGCCGGGCGCCAUGCCUGCAGGUCGACUCUAGAAAACAUG”?
binding signal (PUM1 PUF domain R4-DFS): 6.8 log2 enrichment (interaction score); binding signal (PUM1 PUF domain R4-FNA): 2.23 log2 enrichment (interaction score)

How did the binding signal (PUM1 PUF domain R4-DFS) turn out when “GGCUAGAACUAGUGGAUCCCCCGGCGCCCGGCGGCUCGAGCCCGGGUAAGUGUAAAUAGUCUGCAUGCCGCCGGGCGCCAUGCCUGCAGGUCGACUCUAGAAAACAUG” was run?
The binding signal was 6.43 log2 enrichment (interaction score).

What about the binding signal (PUM1 PUF domain R8-SWQ) of the same sequence?
Its binding signal is 4.66 log2 enrichment (interaction score).

And the binding signal (PUM1 PUF domain R4-DYM)?
The binding signal was 4.83 log2 enrichment (interaction score).

What about the binding signal (PUM1 PUF domain R3-SRN) of the same sequence?
The binding signal was 4.26 log2 enrichment (interaction score).

What about the binding signal (PUM1 PUF domain R5-LWS) of the same sequence?
The binding signal was 2.04 log2 enrichment (interaction score).

For “GGCUAGAACUAGUGGAUCCCCCGGCGCCCGGCGGCUCGAGCCCGGGUAAGUGUCAAUAGUCUGCAUGCCGCCGGGCGCCAUGCCUGCAGGUCGACUCUAGAAAACAUG”, which binding signal (PUM1 PUF domain R5-LWS) is on record?
Its binding signal is 2.81 log2 enrichment (interaction score).
